The source made the active and inactive calls.
What was measured:
[1] = optical density shifts of acrAB sulA E. coli – strain DRC41, OD650, 48 h, E. coli filamentation inducer project, primary screen (AID 1152); settings: higher = more signal, called active from +8 up or from −8 down;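 also: E. coli MC1000 strain DRC41 lacking acrAB efflux pump and sulA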
[2] = probe aLefty1 binding on compound microarray – biochemical, small-molecule microarray, 635/667 nm fluorescence, primary screen (AID 1153); settings: higher = more signal;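 also: score merges spot fluorescence with signal-to-noise ratio from the scanned slide images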
[3] = plasmodial surface anion channel blockers, osmotic lysis – cell-based, P. falciparum Indochina, OD700, 1 h, primary screen (AID 1154); settings: P. falciparum Indochina infected RBC osmotic lysis, higher = more signal, called active from +8 up or from −8 down
[4] = plasmodial surface anion channel blockers, osmotic lysis – cell-based, P. falciparum Indochina, OD700, 2 h, primary screen (AID 1155);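 also: lysis reports solute entry through the parasite surface anion channel PSAC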; settings: P. falciparum Indochina infected erythrocytes, higher = more signal, called active from +8 up or from −8 down
[5] = changes in parasitized red cell lysis, either direction – P. falciparum Indochina, OD700, 3 h, PSAC antagonist project, primary screen (AID 1156); settings: P. falciparum-infected erythrocytes, osmotic lysis, higher = more signal, called active from +8 up or from −8 down
[6] = plasmodial surface anion channel blockers, osmotic lysis – cell-based, P. falciparum Indochina, OD700, 18 h, primary screen (AID 1157); settings: P. falciparum Indochina infected erythrocytes, osmotic lysis OD700, 18 h; higher = more signal, called active from +8 up or from −8 down
[7] = S6 kinase pathway phospho-S6 level changes – cell-based, A549, cytoblot, luminescence, serum-stimulated, primary screen (AID 1158); settings: 5 h, higher = more signal;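 also: serum-stimulated A549 lung adenocarcinoma cells; signal is phosphorylated S6 detected by cytoblot immunostaining with HRP secondary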
[8] = target: NADPH oxidase 2 (Homo sapiens) (UniProt P04839); assay: compounds shifting NOX2 Amplex Red fluorescence – cell-based, HEK293-NOX2, PMA-stimulated, NOX inhibitor project, primary screen (AID 1159); settings: 45 min, higher = more signal, called active from +8 up or from −8 down; also: test concentration not given here
[9] = target: NADPH oxidase 4 (Homo sapiens) (UniProt Q9NPH5); assay: compounds shifting NOX4 Amplex Red fluorescence – cell-based, HEK293-NOX4, tetracycline-induced, NOX inhibitor project, primary screen (AID 1160); settings: HEK293-NOX4, Amplex Red H2O2 fluorescence, 45 min; higher = more signal, called active from +8 up or from −8 down
[10] = target: NADPH oxidase 5 (Homo sapiens) (UniProt Q96PH1); assay: compounds shifting NOX5 Amplex Red fluorescence – cell-based, HEK293-NOX5, NOX inhibitor project, primary screen (AID 1161); settings: HEK293-NOX5, ionomycin, 45 min, higher = more signal
Sequence of NADPH oxidase 5 (Homo sapiens) (Q96PH1 whole entry, looked up): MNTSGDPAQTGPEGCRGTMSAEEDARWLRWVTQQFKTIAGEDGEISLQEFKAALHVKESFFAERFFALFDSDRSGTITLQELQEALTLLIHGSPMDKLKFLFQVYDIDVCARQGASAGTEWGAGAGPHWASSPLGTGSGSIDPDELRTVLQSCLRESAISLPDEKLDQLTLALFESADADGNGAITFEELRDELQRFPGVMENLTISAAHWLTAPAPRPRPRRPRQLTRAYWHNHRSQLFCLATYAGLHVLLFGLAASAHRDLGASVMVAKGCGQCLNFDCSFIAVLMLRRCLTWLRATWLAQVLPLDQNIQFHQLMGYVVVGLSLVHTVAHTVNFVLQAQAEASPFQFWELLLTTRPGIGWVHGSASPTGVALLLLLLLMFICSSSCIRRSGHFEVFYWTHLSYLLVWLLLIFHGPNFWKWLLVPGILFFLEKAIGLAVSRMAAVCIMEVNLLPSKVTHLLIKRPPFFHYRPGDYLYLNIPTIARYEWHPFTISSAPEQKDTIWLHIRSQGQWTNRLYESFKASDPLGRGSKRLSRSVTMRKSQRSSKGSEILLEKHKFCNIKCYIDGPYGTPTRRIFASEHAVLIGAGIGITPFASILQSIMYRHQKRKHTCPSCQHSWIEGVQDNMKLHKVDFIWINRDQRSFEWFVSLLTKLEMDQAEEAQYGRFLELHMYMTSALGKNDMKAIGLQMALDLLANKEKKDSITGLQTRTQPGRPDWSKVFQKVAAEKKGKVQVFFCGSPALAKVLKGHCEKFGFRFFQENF

Sequence of NADPH oxidase 4 (Homo sapiens) (Q9NPH5 whole entry, looked up): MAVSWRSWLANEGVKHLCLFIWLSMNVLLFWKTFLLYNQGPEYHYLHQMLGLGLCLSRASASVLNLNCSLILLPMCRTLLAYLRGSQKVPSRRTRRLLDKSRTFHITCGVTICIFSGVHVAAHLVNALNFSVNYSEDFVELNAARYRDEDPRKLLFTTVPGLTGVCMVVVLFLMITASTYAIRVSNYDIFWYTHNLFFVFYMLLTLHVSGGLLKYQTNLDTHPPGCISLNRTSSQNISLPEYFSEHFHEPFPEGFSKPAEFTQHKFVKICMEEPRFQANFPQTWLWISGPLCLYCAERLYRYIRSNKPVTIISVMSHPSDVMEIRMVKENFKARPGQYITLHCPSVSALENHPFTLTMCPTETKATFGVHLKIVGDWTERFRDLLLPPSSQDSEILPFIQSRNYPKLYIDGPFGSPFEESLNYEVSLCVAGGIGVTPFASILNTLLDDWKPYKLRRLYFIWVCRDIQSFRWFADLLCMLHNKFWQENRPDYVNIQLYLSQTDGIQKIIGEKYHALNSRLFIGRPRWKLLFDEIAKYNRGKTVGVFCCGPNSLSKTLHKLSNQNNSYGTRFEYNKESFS
Sequence of NADPH oxidase 2 (Homo sapiens) (P04839 whole entry, looked up): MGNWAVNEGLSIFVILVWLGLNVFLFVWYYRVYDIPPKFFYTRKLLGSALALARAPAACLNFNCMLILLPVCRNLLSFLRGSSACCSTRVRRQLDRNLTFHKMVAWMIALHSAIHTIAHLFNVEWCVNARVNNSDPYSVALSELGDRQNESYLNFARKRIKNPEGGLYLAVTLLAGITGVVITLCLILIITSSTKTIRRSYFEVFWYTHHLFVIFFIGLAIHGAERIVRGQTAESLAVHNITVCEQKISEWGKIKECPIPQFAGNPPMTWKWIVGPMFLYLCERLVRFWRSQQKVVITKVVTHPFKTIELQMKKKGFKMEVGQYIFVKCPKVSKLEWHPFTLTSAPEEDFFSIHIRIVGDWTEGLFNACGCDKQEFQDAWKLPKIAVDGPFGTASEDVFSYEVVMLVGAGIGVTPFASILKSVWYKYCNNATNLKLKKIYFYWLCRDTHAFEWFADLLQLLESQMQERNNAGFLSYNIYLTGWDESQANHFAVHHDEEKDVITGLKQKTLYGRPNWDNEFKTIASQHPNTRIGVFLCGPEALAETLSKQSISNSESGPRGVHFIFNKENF

SMILES	z-score [1]	composite z-score [2]	z-score [3]	z-score [4]	z-score [5]	z-score [6]	z-score [7]	z-score [8]	z-score [9]	z-score [10]
O=C1OCC=C[C@H]2OC34C=CCN(CCN5CCOCC5)C(=O)[C@H]3N(CCCCCCO)C(=O)[C@@H]4[C@@H]12 (stereo not given in full)	-0.416 (inactive)	0.0253	4.96 (inactive)	1.32 (inactive)	1.21 (inactive)	0.404 (inactive)	1.07	1.51 (inactive)	-0.325 (inactive)	1.92
COCCOC(=O)N1C(=O)[C@@]2(c3cc(C#Cc4ccc(OC)cc4)ccc31)[C@H](c1ccc(OCCO)cc1)N1[C@H](c3ccccc3)[C@H](c3ccccc3)OC(=O)[C@H]1[C@@H]2C(=O)N1CCc2cc(OC)c(OC)cc2C1	2.55 (inactive)	0.212	4.14 (inactive)	1.8 (inactive)	-0.867 (inactive)	0.608 (inactive)	1.02	0.576 (inactive)	0.459 (inactive)	1.27
CN(C)CCCCCCNC(=O)[C@@H]1C[C@@H]2C(=O)NCC(=O)N2[C@@H]1c1cccc(OCCO)c1	0.492 (inactive)	0.169	2.11 (inactive)	0.109 (inactive)	2.28 (inactive)	0.253 (inactive)	0.0964	0.438 (inactive)	0.611 (inactive)	0.6
[N-]=[N+]=NCc1ccccc1C[C@]1(C(=O)NCc2ccccc2)COC(c2ccc(OCCCO)cc2)=N1	0.104 (inactive)	-0.373	28.9 (active)	24.6 (active)	4.42 (inactive)	2.78 (inactive)	-0.153	-2.28 (inactive)	-0.958 (inactive)	-1.81
CC(c1ccccc1)C(O)C1C=CC2C(=O)N(Cc3ccccc3)C(=O)C2N1n1cnnc1 (stereo not given)	-2.13 (inactive)	-0.13	1.78 (inactive)	0.975 (inactive)	0.0175 (inactive)	0.929 (inactive)	-0.396	-0.217 (inactive)	-1.09 (inactive)	-1.02
COc1ccc([Si](C)(C)[C@H]2[C@H](CC(=O)N3CCC[C@H]3CO)O[C@@]3(C(=O)N(Cc4cccc(N5CCC5=O)c4)c4ccccc43)[C@@H]2C)cc1	0.689 (inactive)	0.233	6.65 (inactive)	1.06 (inactive)	1.47 (inactive)	0.696 (inactive)	0.249	1.91 (inactive)	0.777 (inactive)	4.69
C=C(CCCC)C(=O)CC[C@@H](OC(=O)c1ccccc1-c1ccccc1C(=O)O)c1ccc(CO)o1	-0.467 (inactive)	0.379	1.6 (inactive)	0.228 (inactive)	1.19 (inactive)	0.161 (inactive)	-0.946	1.35 (inactive)	-0.203 (inactive)	-0.475
C=CC[C@@]1(C(=O)NCc2ccccc2)N=C(c2ccc(OCCCO)cc2)O[C@@H]1c1ccccc1CN=[N+]=[N-]	-1.52 (inactive)	0.791	24 (active)	8.62 (active)	2.14 (inactive)	1.15 (inactive)	-0.387	-1.15 (inactive)	-0.499 (inactive)	0.694
COCC1=C([C@H](O)CCc2ccccc2)[C@H](CO)[C@@H]2C(=O)N(Cc3ccccc3)C(=O)[C@@H]2C1	1.72 (inactive)	-0.194	15.3 (active)	2.04 (inactive)	0.23 (inactive)	0.477 (inactive)	0.24	-0.543 (inactive)	0.21 (inactive)	-0.0312
O=C1O[C@@H](c2ccccc2)[C@@H](c2ccccc2)N2[C@@H](c3ccc(O)cc3)[C@]3(C(=O)Nc4ccccc43)[C@@H](C(=O)N3CCCCCCC3)[C@H]12	-0.779 (inactive)	2.88	0.571 (inactive)	-0.0476 (inactive)	-1.25 (inactive)	0.516 (inactive)	-0.274	0.915 (inactive)	0.522 (inactive)	1.57
CCCNC(=O)[C@@]1(C)c2ccccc2C(=O)N(C(C)C)[C@H]1c1ccc(CO)cc1	-0.374 (inactive)	0.0371	4.24 (inactive)	-0.445 (inactive)	2.44 (inactive)	-0.804 (inactive)	2.12	-2.39 (inactive)	-2.3 (inactive)	-3.6
O=P(NCC1(CC2(c3ccccc3)CO2)CC1)(c1ccccc1)c1ccccc1 (stereo not given)	-0.569 (inactive)	0.315	0.0174 (inactive)	-0.505 (inactive)	0.424 (inactive)	0.297 (inactive)	-0.242	-0.024 (inactive)	0.266 (inactive)	-2.9
COc1ccccc1CN1C(=O)c2ccccc2[C@](Cc2ccccc2I)(C(=O)NC2CC2)[C@@H]1c1ccc(CO)cc1	0.203 (inactive)	-0.25	11.4 (active)	1.35 (inactive)	2.38 (inactive)	0.99 (inactive)	-0.154	-0.975 (inactive)	-0.89 (inactive)	-2.08
C=CCN1C(=O)[C@]2(Cc3ccccc31)N=C(c1ccc(OCCCO)cc1)O[C@@H]2c1ccccc1	-3.11 (inactive)	0.165	26 (active)	19.4 (active)	1.09 (inactive)	3.1 (inactive)	0.253	-1.42 (inactive)	0.273 (inactive)	-0.785
O=C1OCCC=C[C@H]2OC34C=CCN(c5ccc6ccccc6c5)C(=O)[C@H]3N(CCCCCCO)C(=O)[C@@H]4C12 (stereo not given in full)	0.901 (inactive)	-0.0536	0.856 (inactive)	0.712 (inactive)	0.738 (inactive)	0.426 (inactive)	1.08	1.42 (inactive)	0.441 (inactive)	2.68
O=C1O[C@@H](c2ccccc2)[C@@H](c2ccccc2)N2[C@@H](c3ccccc3OCCO)[C@]3(C(=O)Nc4ccc(C#CC5(O)CCCCCC5)cc43)[C@@H](C(=O)NC[C@H](O)c3ccccc3)[C@H]12	-0.95 (inactive)	1.38	1.87 (inactive)	1.98 (inactive)	-1.02 (inactive)	1.49 (inactive)	-0.308	2.02 (inactive)	0.973 (inactive)	2.17
Cc1ccc(S[C@]2(C(=O)NCc3ccccc3)CC(=O)N(Cc3cc(C(F)(F)F)cc(C(F)(F)F)c3)[C@@H]2c2ccc(CO)cc2)cc1	-0.957 (inactive)	-0.109	2.21 (inactive)	0.818 (inactive)	0.677 (inactive)	0.352 (inactive)	-0.466	0.314 (inactive)	0.546 (inactive)	0.832
O=C1C2C=CC(C(O)c3ccc(B(O)O)cc3)N(Nc3ccc([N+](=O)[O-])cc3)C2C(=O)N1c1ccccc1 (stereo not given)	-1.07 (inactive)	0.363	2.01 (inactive)	1.21 (inactive)	0.136 (inactive)	0.606 (inactive)	-0.537	-1.73 (inactive)	-0.374 (inactive)	-3.79
CN(C)CCCCCCNC(=O)[C@@H]1C[C@@H]2C(=O)N[C@@H](Cc3ccccc3)C(=O)N2[C@@H]1c1cccc(OCCO)c1	0.392 (inactive)	0.073	3.81 (inactive)	0.415 (inactive)	0.407 (inactive)	0.154 (inactive)	-0.243	1.08 (inactive)	1.4 (inactive)	1.4
O=C1NC(=O)C2C1C=CC(C(O)c1cccs1)N2Nc1ccccn1 (stereo not given)	0.218 (inactive)	-0.0035	0.624 (inactive)	0.253 (inactive)	-0.285 (inactive)	0.853 (inactive)	-0.726	0.659 (inactive)	-1.32 (inactive)	-0.795
CC(C)NC(=O)[C@@]1(c2ccc([N+](=O)[O-])cc2)CC(=O)N(C(C)C)[C@@H]1c1ccc(CO)cc1	1.58 (inactive)	-0.82	1.93 (inactive)	-0.672 (inactive)	-0.641 (inactive)	-0.945 (inactive)	1.31	-0.379 (inactive)	0.354 (inactive)	0.0654
CCN(CC)c1ccc(N2CC=CC34O[C@@H]5C=CCCOC(=O)C5[C@H]3C(=O)N(CCCO)[C@@H]4C2=O)cc1 (stereo not given in full)	1.44 (inactive)	-0.28	0.555 (inactive)	-0.829 (inactive)	-0.305 (inactive)	-1.15 (inactive)	1.09	-0.0899 (inactive)	-1.23 (inactive)	0.374
C[n+]1ccc2ccc(O)cc2c1	0.0539 (inactive)	-0.109	0.907 (inactive)	0.557 (inactive)	1.95 (inactive)	0.374 (inactive)	0.387	-0.469 (inactive)	-0.566 (inactive)	0.0145
O=C1OCCC=C[C@H]2OC34C=CCN(CCN5CCOCC5)C(=O)[C@H]3N(CCO)C(=O)[C@@H]4C12 (stereo not given in full)	-0.392 (inactive)	-0.231	0.329 (inactive)	0.392 (inactive)	0.918 (inactive)	0.551 (inactive)	0.65	0.808 (inactive)	0.49 (inactive)	0.0715
COCCOC(=O)N1C(=O)[C@@]2(c3cc(C#CC4=CCCCC4)ccc31)[C@H](C(=O)N1CCN(c3ncccn3)CC1)[C@H]1C(=O)O[C@H](c3ccccc3)[C@H](c3ccccc3)N1[C@@H]2c1ccc(OCCO)cc1	-0.0557 (inactive)	0.894	5.23 (inactive)	1.85 (inactive)	0.251 (inactive)	0.657 (inactive)	0.212	0.977 (inactive)	0.645 (inactive)	0.934
CN(C)CCCC[C@@H]1NC(=O)[C@@H]2C[C@H](C(=O)NCCCCCCN)[C@H](c3ccc(O)cc3)N2C1=O	-0.337 (inactive)	1.37	1.98 (inactive)	0.288 (inactive)	1.28 (inactive)	0.229 (inactive)	-0.648	1.46 (inactive)	-0.964 (inactive)	1.01

Reference: PubChem BioAssay
